Among the data in PubChem BioAssay (NCI) are growth values, retold here.

The panel holds about 83,000 compounds, 20% with a hit somewhere; the sample as a whole holds those more often.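 A percent growth of 40 corresponds to 60% growth inhibition; 0 means no net growth; -100 means all cells died. Active threshold: below 10.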 Unmarked numbers belong to inactive results. Active and inactive are the calls of the source.

This assay deals with ACHN renal. The assay is described as follows: NCI-60 one-dose screen, 48 h (100 = growth as untreated, 0 = no growth, -100 = all killed). To be noted: 10 µM unless noted. How it is done: Growth inhibition of the ACHN human tumor cell line is measured as a screen for anti-cancer activity. Cells are grown in 96 well plates and exposed to the test compound for 48 hours. Compounds are tested at a single concentration, which is 10^-5 M for most compounds. The reported endpoint is percent growth (GI% or GIPRCNT), where numbers from 0 - 100% represent growth inhibition, and numbers from -100% - 0 represent cell death. For example, a value of 40 represents 60% growth inhibition. A value of 0 means no net growth occurred over the course of the experiment. A value of -40 indicates 40% of cells at the beginning of the experiment died by the end of the experiment. A value of -100 means all cells are dead at the end of the experiment.
NCI-60 Human Tumor Cell Lines Screen was performed using the standard one-dose NCI protocol, which is described in more detail at https://dtp.cancer.gov/discovery_development/nci-60/default.htm.
Compounds with GIPRCNT values below 10 were considered active. Activity score was based on GIPRCNT using the following formula: […]
Score is 0 for GIPRCNT values of 100 or above, 50 for GIPRCNT values of 0, and 100 for GIPRCNT values of -100.
Consider `COc1cc(C=Nc2cc(Cl)cc(Cl)c2)ccc1N(CCCl)CCCl`, for which the growth is 63%.

`C[C@]12CC[C@H]3[C@@H](CC[C@]4(O)C[C@@H](O[C@@H]5O[C@H](CO)[C@@H](O[C@@H]6OC[C@@H](O)[C@H](O)[C@H]6O)[C@H](O)[C@H]5O)CC[C@]34C=O)[C@@]1(O)CC[C@@H]2C1=CC(=O)OC1`: the growth is -34.3% (active).

In the case of `CC1(C)N=C(N)N=C(N)N1c1ccc(CCCCc2ccc(Cl)c(S(=O)(=O)F)c2)c(Cl)c1`, the growth was 28.2%.

As to `CCOC(=O)CCN(C)C1=Nc2ccc(Cl)cc2C(c2ccccc2)=[N+]([O-])C1`, the growth was 110%.

`COC(=O)[C@@H](C)C[C@H](Cc1ccccc1)NC(=O)c1csc([C@@H](C[C@H](C(C)C)N(C)C(=O)[C@@H](NC(=O)[C@H]2CCCN2C)C2CC2)OC(C)=O)n1`: the growth is 20.8%.

Take `COc1ccc2c(c1)c(C1(O)CC(CSC#N)OC1=O)cn2C(=O)c1ccc(Cl)cc1` (stereo not given): the growth is 94.5%.

For the compound `CN1C(=O)C(=Cc2cn(Cc3ccccc3)c3ccccc23)C(=O)N(C)C1=O`, the growth is 84.5%.

Take `CCn1nccc1NC(=O)C(=O)c1cn(Cc2ccc(F)cc2)c2cccc(OC)c12`: the growth is 85.3%.

Take `O=C(CC1(O)C(=O)N(Cc2ccccc2)c2ccc(Cl)cc21)c1ccc(C(=O)NCC2CCC3(CC2)OOC2(CCCCC2)OO3)cc1` (stereo not given): the growth was -83.9% (active).

As to `COC(=O)[C@@]1(C)CC[C@]2(C)CC[C@]3(C)C4=CC=C5C(=CC(=O)C(O)=C5C)[C@]4(C)CC[C@@]3(C)[C@@H]2C1`, the growth was -100% (active).

For the compound `COc1ccc(/C=C\c2cc(OC)c(OC)c(OC)c2)cc1NC(=O)/C=C/c1ccc(OC)c(OC)c1`, the growth is 42%.

Regarding `O=C(CC1(O)C(=O)Nc2ccc(Br)cc21)c1ccc(C(=O)NCC2CCC3(CC2)OOC2(CCCCC2)OO3)cc1` (stereo not given), the growth was -40.8% (active).

Turning to `COc1cc(C=Nc2cccc(Br)c2)ccc1N(CCCl)CCCl`, the growth is 18.2%.

Consider `COc1cc([C@@H]2c3cc4c(cc3[C@H](OC(C)=O)[C@H]3COC(=O)[C@H]23)OCO4)cc(OC)c1OC`, for which the growth was 28.7%.

In the case of `CC[C@H](C)[C@H](NC(=O)c1nccn1C)C(=O)N(C)[C@H](C[C@@H](OC(C)=O)c1nc(C(=O)N[C@@H](Cc2ccccc2)C[C@H](C)C(=O)OC)cs1)C(C)C`, the growth was 42.3%.

Turning to `C=CC12CCN(CC1)C(C(O)c1ccnc3ccc(OC)cc13)C2` (stereo not given), the growth was 80.4%.

`O=[N+]([O-])CC(c1ccccc1Cl)c1c(-c2ccccc2)[nH]c2ccccc12` (stereo not given): the growth was 39.7%.

Regarding `C=CCn1cc(C=C2C(=O)N(C)C(=O)N(C)C2=O)c2ccccc21`, the growth is 98.9%.

With `O=[N+]([O-])c1cc([N+](=O)[O-])c(Cl)cc1Cl`, the growth was -91.5% (active).

Regarding `CN(C)C(=O)Oc1ccccc1`, the growth is 101%.

`Cc1ccc(C(=O)NCCCOc2ccc(N3C(N)=NC(N)=NC3(C)C)cc2Cl)cc1S(=O)(=O)F`: the growth was 110%.

For the compound `COc1ccc(N(CC(=O)NCCC[Te]c2ccccc2)C(=O)CCSC2=C(C)C(=O)c3ccccc3C2=O)cc1`, the growth is -51.4% (active).

For `CC[C@H](C)[C@@H]1OC(=O)C(C)(C)[C@H](O)[C@H](Cc2ccccc2)OC(=O)[C@H](C(C)C)OC(=O)[C@@H](NC(=O)c2cccc(NC=O)c2O)[C@@H](C)OC1=O`, the growth was 46.4%.

In the case of `O=C1C(=Cc2cn(Cc3ccccc3)c3ccccc23)C(=O)N(Cc2ccccc2)C(=O)N1Cc1ccccc1`, the growth is 86.2%.

For `Fc1c[c-]c(-c2ccccn2)c(F)c1.[CH3-].[Pt+2].c1ccc([PH+](c2ccccc2)c2ccccn2)cc1`, the growth was -80.4% (active).

Regarding `COC(=O)CC[C@H](Cc1ccccc1)NC(=O)c1csc([C@@H](C[C@H](C(C)C)N(C)C(=O)[C@@H](NC(=O)[C@H]2CCCCN2C)C(C)C)OC(C)=O)n1`, the growth is 23.9%.

As to `O=C1C2C(C(=O)[N]1[Hg][c]1cccs1)C1(Cl)C(Cl)=C(Cl)C2(Cl)C1(Cl)Cl` (stereo not given), the growth was -35.7% (active).

On to `c1ccc(CSC(c2ccccc2)c2ccccc2)cc1`, for which the growth was 103%.

With `C/C(=C\c1cc(C(F)(F)F)nn1CCNC(=O)OC(C)(C)C)[C@@H]1C[C@@H]2O[C@]2(C)CCC[C@H](C)[C@H](O)[C@@H](C)C(=O)C(C)(C)[C@@H](O)CC(=O)O1`, the growth is 74.6%.

For the compound `COC(=O)C1OC(Oc2ccc(N(CCCl)CCCl)cc2)C(OC(C)=O)C(OC(C)=O)C1OC(C)=O` (stereo not given), the growth was 27.4%.

For the compound `COc1cc(/C=N/C2=C(C#N)C(c3ccco3)c3c(c4cc(C)ccc4oc3=O)O2)cc(OC)c1OC` (stereo not given), the growth was 90.1%.

In the case of `CCCCCN(CCCCC)CC(O)c1cc(Cl)ccc1OC` (stereo not given), the growth is 43.9%.

`CCCc1cc(O)c2c3c(c(=O)oc2c1)CN(C)CC3`: the growth was 44.6%.

Take `COC(=O)C1CCC(NC(=O)c2csc([C@@H](C[C@H](C(C)C)N(C)C(=O)[C@@H](NC(=O)[C@H]3CCCCN3C)C(C)C)OC(C)=O)n2)CC1` (stereo not given in full): the growth is 23.8%.

In the case of `C#Cc1ccc2c(c1)C(c1ccccc1)=NCC(=O)N2C`, the growth is 52%.

For the compound `COC(=O)[C@@H](C)C[C@H](Cc1cn(C)c2ccccc12)NC(=O)c1csc([C@@H](C[C@H](C(C)C)N(C)C(=O)[C@@H](NC(=O)[C@H]2CCCCN2C)C(C)C)OC(C)=O)n1`, the growth is 18.8%.

Take `NC(N)=N/N=C\c1c[nH]c2ccc(Br)cc12`: the growth is 95.4%.

In the case of `O=C(CC1(O)C(=O)Nc2ccccc21)c1ccc(C(=O)NCC2CCC3(CC2)OOC2(CCCCC2)OO3)cc1` (stereo not given), the growth was 60.1%.

On to `C/C1=C/C(=O)O[C@@H]2C[C@@H](CC[C@H](C)/C=C\C=C\CC1)O[C@@](O)([C@@H]1CSC(=O)N1CO)C2`, for which the growth was 10.6%.

As to `CC(=O)OCc1cc[c]([Hg][Cl])o1`, the growth was 60.8%.
